Reference: PubChem BioAssay (EPA / NIEHS)
Calls of active or inactive are those of the source. How the source made its calls: active means hit-call score of the fitted dose curve at least 0.9, where 1 is the maximum; inactive means score below 0.9.

Experiment: ATG_AP_2_CIS: Attagene CIS-FACTORIAL HepG2 Assay for human Activator Protein 2 (AP-2) (AID 2282932)
Settings: HepG2 AP-2 cis-reporter, Attagene transcription factor profiling; actives raise or lower the signal
Description: ATG_CIS is a cell-based, multiplexed-readout assay that uses HepG2, a human liver cell line, with measurements taken at 24 hours after chemical dosing in a 24-well plate.ATG_AP_2_CIS is one of 52 assay component(s) measured or calculated from the ATG_CIS assay. It is designed to make measurements of mRNA induction, a form of inducible reporter, as detected with fluorescence intensity signals by Reverse transcription polymerase chain reaction (RT-PCR) and Capillary electrophoresis technology.Data from the assay component ATG_AP_2_CIS was analyzed into 1 assay endpoint. This assay endpoint, ATG_AP_2_CIS, was analyzed with bidirectional fitting relative to DMSO as the negative control and baseline of activity. Using a type of inducible reporter, measures of mRNA for gain or loss-of-signal activity can be used to understand the reporter gene at the transcription factor-level as they relate to the gene TFAP2A and TFAP2B and TFAP2D. Furthermore, this assay endpoint can be referred to as a primary readout, because this assay has produced multiple assay endpoints where this one serves a reporter gene function. To generalize the intended target to other relatable targets, this assay endpoint is annotated to the dna binding intended target family, where the subfamily is basic helix-turn-helix leucine zipper.
Human liver HepG2 cells are transiently transfected with multiple reporter transcription units (MRTUs) in 6-well plates using FuGene 6 reagent (Roche; 3 ml FuGene/1 mg DNA). The MRTU constructs are regulated by a cis-regulating element (promoter). […] A major difference between the CIS and TRANS system is that in CIS activities of endogenous TFs are measured, whereas the TRANS assay evaluates changes in activities of exogenous, chimeric NR-Gal4 proteins. […] At the end of 24 hour incubation, total RNA was isolated using TriZol reagent (Invitrogen). The isolated RNA is then reverse-transcribed using oligo(dT) primer and Mo-MLV reverse transcriptase (Invitrogen) with DNAse I (Ambion) treatment for 30 min. The one-tenth of the produced cDNA was amplified by PCR using Taq DNA polymerase (Invitrogen) and two reporter sequence-specific primers. The PCR products were fluorescently labeled by primer extension with 6-arboxyfluorescein (6-FAM) 5'-labeled reporter sequence-specific primer (2 min at 95 C, 20 s at 68 C and 10 min at 72 C) and these products were digested with 5U of HpaI (New England Biolabs) for 2h at 37 C. The fragments were purified using Qiaquick PCR columns (Qiagen), analyzed on an ABI 3130xL genetic analyzer (Applied Biosystems) with peak positions identified by using a set of X-rhodamine (ROX)-labeled MapMarker1000 molecular weight standards (BioVentures). The raw capillary electrophoresis data was processed using Attagraph software (Attagene).

SMILES	outcome	AC50
Cc1ccc2ncccc2c1	inactive	
COc1cc(S(=O)(=O)O)c(C)cc1N=Nc1c(O)ccc2cc(S(=O)(=O)O)ccc12	inactive	
NCC1(Cc2noc(=O)[nH]2)CCCCC1	inactive	
C1CCC(SSC2CCCCC2)CC1	inactive	
C=CCc1ccc(O)c(OC)c1	inactive	
CC(=O)C(C)=CC1C(C)=CCCC1(C)C (stereo not given)	inactive	
Cc1cccc([N+](=O)[O-])c1C	inactive	
NS(=O)(=O)c1cc2c(cc1Cl)NCNS2(=O)=O	inactive	
CC(C)(C)c1cc(O)c(C(C)(C)C)cc1O	inactive	
CC(C)c1ccc(C(=O)N=C(N)N)cc1S(C)(=O)=O	inactive	
Cc1ccc(C)c(O)c1C	inactive	
COc1cc(C=O)ccc1O	inactive	
CN1CCCC1=O	inactive	
CCCCCC(=O)O	inactive	
Cc1ccc(Cl)cc1	inactive	
COc1cc(-c2nc(NC(=O)c3cc4cc(C)cc(C)c4n3CC(=O)O)sc2CCC2CCCCC2)c(OC)cc1Cl		10.4 µM (active)
CCCCCCCCCCC	inactive	
CC(=O)OC/C=C(\C)CCC=C(C)C	inactive	
COCCOC[C@H](CC1(C(=O)NC2CCC(C(=O)O)CC2)CCCC1)C(=O)Oc1ccc2c(c1)CCC2 (stereo not given in full)	inactive	
CC(CO)OC(C)CO (stereo not given) (tested in a mixture with another compound)	inactive	

SMILES	outcome	AC50
CNC(=O)[C@H]1O[C@@H](n2cnc3c(NCc4cc(Cl)ccc4OCc4cc(C)no4)ncnc32)[C@H](O)[C@@H]1N	inactive	
Cc1ccc(C)c(C)c1	inactive	
O=C(O)Cc1ccccc1Nc1c(Cl)cccc1Cl	inactive	
Cc1c(C(=O)O)c(O)cc2c1C(=O)c1c(O)c([C@@H]3O[C@H](CO)[C@@H](O)[C@H](O)[C@H]3O)c(O)c(O)c1C2=O	inactive	
Cc1ccc(C(C)C)c(O)c1	inactive	
C[Si]1(C)O[Si](C)(C)O[Si](C)(C)O[Si](C)(C)O1	inactive	
CCCCC(CC)COC(=O)CC(C(=O)OCC(CC)CCCC)S(=O)(=O)O (stereo not given)	inactive	
CCCCOC(=O)CCCCCCCCC(=O)OCCCC	inactive	
NC(=O)Cn1c(=O)cc(CCN2CCN(c3nccc4sccc34)CC2)c2ccc(F)cc21	inactive	
CC(=O)OCCOCCOCCOC(C)=O	inactive	
Cc1cc(NC(=O)C(=O)O)cc(C)c1Oc1ccc(O)c2c1CCC2	inactive	
Nc1ccccc1N	inactive	
CCOC(=O)C(C)(C)Oc1ccc(Cl)cc1	inactive	
CNCc1cc(F)ccc1Oc1ccc(Cl)c(Cl)c1	inactive	
O=C(O)CCCCC(=O)O	inactive	
CCCCCCCCCCCC(=O)OC	inactive	
Oc1ccc2c(c1)OC[C@@H](N1CCC(O)(c3ccc(F)cc3)CC1)[C@H]2O	inactive	
Cc1cccc(C)c1O	inactive	
Cc1ccccc1Cl	inactive	
Cc1cccc(Nc2cc(Cl)nc(SCC(=O)O)n2)c1C	inactive	
